Source: PubChem BioAssay
Unmarked numbers belong to inactive results. Calls of active or inactive are those of the source.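 Rule for the calls: active = growth inhibition above 50% at the single 2 µM test dose, taken to imply half-maximal potency below 2 µM; inactive = the rest.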

experiment: antimalarial activity against Dd2 strain (AID 2302);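 note: 0% = DMSO untreated growth and 100% = chloroquine plus artemisinin killed control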; conditions: P. falciparum Dd2 in RBCs, LDH growth readout, 72 h; at 2 µM; stronger effect = higher value

Structure (SMILES)	growth inhibition
CC(C)(C)c1ccc(NC(=O)c2ccc(CN3CCCN(Cc4cccc(Cl)c4)CC3)cc2)cc1	7%
CC1(C)[C@H]2CC[C@@H](CNc3nc(NCCc4cnc[nH]4)nc(Nc4ccc5c(c4)OCO5)n3)[C@@H]1C2	88% (active)
Cc1cc(C2CCN(CCCCNC(=O)c3ccc(NC(=O)c4ccc(Cl)cc4)cc3)CC2)c(C)cc1OCc1ccccn1	65% (active)
Oc1ccc(CCCNc2nc(NCc3ccccc3-c3ccccc3)nc(NC3CCNCC3)n2)cc1	2%
CCC(=Cc1cccc([N+](=O)[O-])c1)C(=O)NCC1CCN(c2nc(N)c3cc(OC)c(OC)cc3n2)CC1	62% (active)
NCCCCc1c(-c2ccc(Cl)c(Cl)c2)[nH]c2ccc(Cl)cc12	20%
CCCCN(C(=O)c1ccccc1C)c1nnc(-c2ccccc2C)s1	94% (active)
Cc1cccc2[nH]c(-c3ccc(-c4cccc(NC(=O)COc5ccccc5C(N)=O)c4)s3)nc12	19%
COc1ccc2nccc([C@@H](O)CN3CCC(NC(=O)c4nc(Cl)c(Cl)c(N)c4Cl)CC3)c2c1	17%
Cc1cc(N2CCCC2)nc(Nc2ccc(NC(=O)c3ccc(Br)o3)cc2)n1	57% (active)
Cn1c(=N)cc(-c2ccc(Br)cc2)c2c(=O)[nH]c(N)nc21	57% (active)
CCC(C)(C)NC(=O)C(c1cccc(OC)c1)N(C(=O)CNC(=O)c1cccs1)c1ccc2c(c1)OCCO2 (stereo not given)	76% (active)
Oc1ccccc1CCNCC1CCc2ccccc2C1 (stereo not given)	98% (active)
COc1ccc2nccc([C@@H](O)CN3CCC(NCc4ccc(OC)c(NC=O)c4)CC3)c2c1	-1%
CCCN(Cc1ccc(OCC)cc1)Cc1cc(=O)c2cc(Cl)ccc2[nH]1	82% (active)
COc1cc(NCCCCCNc2cc(Cl)nc3ccccc23)nc2ccccc12	54% (active)
FC(F)(F)c1ccc2nc(-c3cccc(-c4cccc(CN5CCN(c6ccncc6)CC5)c4)c3)[nH]c2c1	99% (active)
CN1CCN(CCCN(Cc2csc(-c3ccc(CNCc4ccccc4)cc3)n2)S(=O)(=O)c2ccccc2)CC1	78% (active)
O=S1(=O)NC2(CCN(CCc3ccc(Cl)cc3)CC2)Nc2cc(F)cc(F)c21	5%
O=C(NCCCN1CCCC1=O)c1cnc(N2CCC(Oc3ccccc3)CC2)c(Cl)c1	93% (active)

Structure (SMILES)	growth inhibition
COc1ccc(C(=O)Nc2cc(Br)c3c(c2)CNCC3)cc1Br	8%
NC(Cc1ccc(Cl)cc1)=NCCN1CCCCCC1	94% (active)
CC1CCCC(NC(=O)CCOc2ccccc2)C1 (stereo not given)	32%
Cc1noc(-c2ccc(NC[C@@H](C)NC[C@H](O)c3cccc(Cl)c3)cc2)n1	84% (active)
COc1ccc(NC(=O)Nc2cccc(-c3ccncc3)c2)cc1N1CCN(C)CC1	57% (active)
Cc1cc(N2CCCN(CC3CCCCC3)CC2)nc(Nc2ccc(Br)cc2)n1	54% (active)
CCCNCc1ccc(-c2ccc(CN(CCOC)C(=O)c3cscn3)cc2)nc1	16%
CC(=O)Nc1ccc(Cl)c(Cl)c1	98% (active)
O=C(Nc1ccc(CN2CCCCC2)cc1)c1ccc(COc2ccc([N+](=O)[O-])cc2)o1	-3%
CCOc1ccc(/C=C/C(=O)Nc2cccc3c2CCN(C)C3)cc1	3%
Cc1cc(NN=Cc2ccc(F)cc2)c2cccc(C)c2n1	99% (active)
COc1ccc(CNC(=O)c2cnc3c(O)cccc3c2Nc2cccc(NC(=O)c3ccc(F)cc3)c2)cc1	65% (active)
CCCCOc1cc2[nH]cc(C(=O)OCC)c(=O)c2cc1OCCCC	96% (active)
OC(Cn1ccnc1)(c1ccc(Cl)cc1Cl)C1CCCCC1 (stereo not given)	58% (active)
O=C(c1cccs1)N1CCN(c2ccc([N+](=O)[O-])c(NC3CC3)c2)CC1	95% (active)
CC(=O)Nc1cccc(C(=O)Nc2cccc(-c3ccc(-c4nc5ccc(F)cc5[nH]4)s3)c2)c1	30%
C=C1C[C@@H](n2cnc3c(NC(=O)c4ccccc4)ncnc32)[C@@H](F)[C@@H]1OC(c1ccccc1)(c1ccccc1)c1ccccc1	97% (active)
CS(=O)(=O)Nc1ccc2[nH]cc(C3CCN(CC4CCC(NC(=O)/C=C/c5ccc(Cl)c(Cl)c5)CC4)CC3)c2n1 (stereo not given)	10%
CN1CCN(c2ccnc3ccc(NC(=O)Nc4ccc(-c5ccccc5)cc4)cc23)CC1	41%
CCC[C@@H]([C@@H](CC(C)C)C(=O)N[C@@H](CCCCNC(=O)c1ccccn1)C(=O)Nc1nccs1)N(O)C=O	100% (active)
